Among all 2,100 compounds or so, about 760 (36%) were called active. These entries were drawn from the full list. Values without a mark were called inactive.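 The calls were made as follows: active = thallium-flux fluorescence traces judged by eye to show enhanced or reduced glutamate response, manual score 1 or -1, so both directions (some results past the limit were not filed as active); inactive = the rest, including fluorescent or raised-baseline compounds.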

The assay can be described thus: non-GIRK thallium flux modulation in mGlu8 cells, confirmation, counter-screen for GIRK activator project, cell-based, HEK-293 rmGlu8, no GIRK (AID 623868).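 Also: extra codes mark interference with 3 for fluorescent and 4 for baseline rise.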 The note with it: thallium flux fluorescence, at 10 µM, actives lie on both sides, codes: 1 enhancer, -1 blocker, 0 none, thallium stimulus containing EC20 glutamate.
As to `CCN(Cc1ccccc1)C(c1ccccn1)c1nnnn1C1CCCCC1` (stereo not drawn), the manual score was 0. The result for `COc1cccc(NC(=O)Cn2nnc(C(=O)Nc3ccccc3)c2N)c1` reads 0. Then `CC(NC(=O)COc1ccccc1)C(=O)NC1=NCCS1` (stereo not drawn), with 0; and `CCOC(=O)N1CCC(NC(=O)c2cnn3c2NC(c2ccco2)CC3C(F)(F)F)CC1` (stereo not drawn), with 0. Then `O=C(O)c1oc2ccccc2c1CSc1ccccn1`, with 0; and `CCCCNC(=S)NC(=O)c1ccc(Cl)cc1Cl`, with 1 (active). With `O=c1c2ccc(Cl)cc2[nH]c(=S)n1CCC1=CCCCC1`, the manual score was 1 (active). Then `CCNc1nnc(-c2ccc(C)cc2)o1`, with 0. Then `CCOC(=O)Cc1csc(NC(=O)Nc2ccccc2)n1`, with 0; and `CC(C)CCn1c(SCC#N)nc2c(sc3ccccc32)c1=O`, with 0. The result for `COc1cc(CNCCc2c[nH]c3ccccc23)ccc1OCc1ccc(F)cc1` reads 0; that for `CCCCn1c(SC(C)C(N)=O)nc2cc(C(=O)OC)ccc2c1=O` (stereo not drawn), 1 (active); that for `CCN1c2ccccc2-c2nc3ccccc3n2C1c1ccco1` (stereo not drawn), 0.

For `CCCN(CCC)C(=S)NC(=O)c1ccc(Cl)cc1Cl`, the manual score is 1 (active).

Turning to `COc1ccccc1/C=C/C=N\N1CCN(Cc2ccccc2Cl)CC1`, the manual score was 0. The result for `CC1CCCC(NC(=S)NC(=O)c2ccccc2Br)C1C` (stereo not drawn) reads 1 (active). Then `COc1cccc(N(CC(=O)Nc2cccc(C(C)=O)c2)S(C)(=O)=O)c1`, with 0.

Regarding `O=C(O)c1cccc(Nc2nc(N3CCOCC3)nc(N3CCOCC3)n2)c1`, the manual score is -1 (active). Then `O=C(NNC(=O)c1cccs1)Nc1cccc(Cl)c1`, with 0. Then `C/C(=N\NC(N)=S)c1ccc(Cl)s1`, with 0.5. Then `COc1ccc(C(=O)NC(=S)NNC(=O)CCc2ccccc2)cc1`, with 1 (active); and `CCN(CC)c1ccc2c(c1)OC(N)=C(C#N)C2c1cccnc1` (stereo not drawn), with 3. Take `CCc1ccc(CNCCNCC(C)O)cc1` (stereo not drawn): the manual score was 0. Then `C=C(C)CNC(=S)Nc1nc2c(cc1C(=O)OCC)CCCC2`, with 1 (active); and `Cc1ccc(C(=O)NNC(=S)NC(=O)COc2ccccc2)cc1`, with 1 (active); and `CCCOC(=O)NC(CC)COC(=O)Nc1cccc(C)c1C` (stereo not drawn), with 0. With `CCOc1cc2[nH]c(=S)n(C(C)C)c(=O)c2cc1OCC`, the manual score is 1 (active). Take `O=S(=O)(Nc1nc(-c2sccc2Cl)cs1)c1cc(Cl)ccc1Cl`: the manual score is 0.

Consider `COC(=O)C(C)Sc1nc2c(c(=O)n(C)c(=O)n2C)n1Cc1cccc(C)c1` (stereo not drawn), for which the manual score was 0. `CC(C)c1cc(C(F)(F)F)n2nc(C(=O)Nc3ccc4c(c3)OCO4)cc2n1`: the manual score was 0. The result for `Cc1nc2nc(Cc3ccccc3)[nH]n2c(=O)c1Cc1ccccc1` reads 0; that for `CCc1ccc(-c2nc(CN3CCC(C(=O)NCc4ccco4)CC3)c(C)o2)cc1`, 0; that for `Fc1cccc(-n2c(-c3ccco3)nc3nc4ccccc4nc32)c1`, 0. The result for `CC(Oc1ccc(Cl)cc1)C(=O)NNC(=S)NC(=O)c1ccco1` (stereo not drawn) reads 1 (active); that for `CCOC(=O)C(Cc1ccccc1)NC(=O)Cn1nnc(-c2ccccc2)n1` (stereo not drawn), 0. The result for `CCSc1ccccc1C(=O)Nc1cccnc1` reads 0; that for `CCOc1ccccc1C1CC(=O)NC(SCC)=C1C#N` (stereo not drawn), 0; that for `Cc1ccc(C2c3c(oc4ccc(Cl)cc4c3=O)C(=O)N2CCCN2CCOCC2)o1` (stereo not drawn), 1 (active).

For `CCCN(CCC)CCCOC(=O)c1ccc(Cl)cc1Cl`, the manual score was 0.

As to `CCC(Sc1ccc2nnc(-c3ccc(F)cc3)n2n1)C(=O)OC` (stereo not drawn), the manual score was -1 (active). Then `COc1ccc(-c2nnc(NC(=O)c3ccc(S(=O)(=O)N4COCC4(C)C)cc3)o2)cc1`, with 1 (active); and `COC(=O)c1ccccc1NC(=S)NC(NC(=O)c1ccco1)C(Cl)(Cl)Cl` (stereo not drawn), with 1 (active).

As to `CCOC(=O)C1CCN(C(=O)CN(c2ccc(Cl)c(C(F)(F)F)c2)S(C)(=O)=O)CC1`, the manual score is -1 (active). Then `CCSc1nnc(NC(=O)C(Cc2ccccc2)n2cccc2)s1` (stereo not drawn), with 0; and `CCn1c(SCC(=O)Nc2oc(-c3ccccc3)c(-c3ccccc3)c2C#N)nnc1-c1ccco1`, with 0. The result for `O=C(NN=C(Cc1ccccc1)Cc1ccccc1)c1ccc(F)cc1` reads 0; that for `Cc1ccc(C)c(NC(=S)NNC(=O)c2csc3c2CCC(C)C3)c1` (stereo not drawn), 1 (active). The result for `O=C(COc1ccc(Br)cc1Cl)NC(=S)N1CCc2ccccc21` reads 0. As for `N/C(=N\OC(=O)Cc1ccccc1)c1ccc(Br)cc1`, the manual score was 0. Then `CCN(CC)C(=S)SCC(=O)Nc1nc(=O)c2ccccc2s1`, with 1 (active); and `Nc1c(-c2ccccc2)cnn1-c1ccc(C(=O)O)cc1`, with 0.

Take `O=C(NC(=S)Nc1cc([N+](=O)[O-])ccc1Cl)c1ccccc1`: the manual score was 0.

As for `CCN(CC)c1ccc(/C=C2/C(=O)c3ccc(C(=O)O)cc3C2=O)cc1`, the manual score was 3. For `CCOC(=O)c1c(C)n(C)c2ccc(O)c(CN3CCC(C)CC3)c12`, the manual score was 0. For the molecule `CN(C)CCNC(=O)c1ccc2c(c1)N(Cc1ccc(F)cc1)CCS2`, the manual score was 0.

On to `CCOC(=O)CN1NC2(CCC(C(C)(C)C)CC2)NC1=S` (stereo not drawn), for which the manual score was 0. Then `CCCCn1c(-c2csc(C(C)C)c2)n[nH]c1=S`, with 1 (active); and `CCOc1ccc(-c2nc(-c3ccncc3)no2)cc1OCC`, with 0.

With `O=C(NC1CC1)c1ccc(CSCc2cccc(F)c2)o1`, the manual score is 0. On to `CN(Cc1ccccc1)C(=S)NC(=O)c1ccc(-c2ccccc2)cc1`, for which the manual score is 1 (active). The result for `CN(C)Cc1c(O)c(Cl)cc2c3c(c(=O)oc12)CCCC3` reads 0; that for `CCN(CC)c1ccc2cc(-c3nnc(-c4ccccc4)o3)c(=O)oc2c1`, 3; that for `O=C(Nc1ccc(Cl)cc1)NC1CCCCC1Cc1ccco1` (stereo not drawn), 0.

Regarding `Fc1cccc2sc(Nc3nnc(-c4ccco4)o3)nc12`, the manual score was 1 (active).

For the molecule `Cc1cc(-c2n[nH]c(=S)n2/N=C/c2ccc(Br)s2)n[nH]1`, the manual score is 1 (active). Turning to `C=CCn1c(O)c(N=NC(=O)OC(C)(C)C)c2ccccc21`, the manual score was 1 (active). Then `COc1ccccc1CNC(=O)c1c(N)n(CCCN2CCOCC2)c2nc3ccccc3nc12`, with 0. As for `Cc1cccc(C(=O)NNC(=O)C(=O)NC(C)(C)C)c1`, the manual score was 1 (active). Then `COc1ccc(-n2cc(-c3ccccc3)[nH]c2=S)cc1`, with 1 (active); and `c1cc2c(cc1C1=Nn3c(nnc3C3CCCCC3)SC1)OCO2`, with -1 (active); and `COc1cc(NC(=O)Cc2cccs2)cc(OC)c1`, with 0.

`COc1ccc(CCC(=O)NCc2cnn(C)c2)cc1`: the manual score is 0.

`CC1CCN(C(C(=O)Nc2ccc3c(c2)OCO3)c2ccccc2)CC1` (stereo not drawn): the manual score was 0. Then `O=C(O)CCCCCNc1nc2ncn(Cc3ccccc3)c2c(=O)[nH]1`, with 0. In the case of `COc1ccc(Nc2nc(-c3cccc([N+](=O)[O-])c3)nc3ccccc23)cc1`, the manual score is 0. Then `CCC1CCCCN1C(=O)CSc1nnc(-c2ccco2)o1` (stereo not drawn), with 0; and `Cc1cccc(NC(=O)NC(=S)NC(=O)c2ccccc2)c1`, with 1 (active); and `CCOC(=O)C(CCCCOc1cccc(CC)c1)C(=O)OCC`, with 0. Then `CCCCN(C)C1=Nc2cccc3cccc1c23`, with 0; and `CCOc1ccc(OCCSc2nc3ccccc3[nH]2)cc1`, with 0. On to `CCc1nnc(NC(=O)CSc2nnc(-c3c[nH]c4ccccc34)n2CC)s1`, for which the manual score is 0. Then `O=C(COC(=O)CCC1CCCC1)Nc1nc2c(F)c(F)c(F)cc2s1`, with 0.

With `O=S(=O)(Nc1cc(Cl)ccc1N1CCCCC1)c1cccs1`, the manual score is 1 (active).

For the molecule `O=C(Nc1nnc(-c2ccc3c(c2)CCCC3)o1)c1ccccc1Cl`, the manual score is 1 (active).

As to `CCC(/C=N/NC(=O)C1COc2ccccc2O1)CC` (stereo not drawn), the manual score is 0. Then `CCCc1cc(-c2n[nH]c(=S)n2C(C)c2ccccc2)cs1` (stereo not drawn), with 0. The result for `C=CCN(CC=C)C(=S)NC(=O)c1ccc(-c2ccccc2)cc1` reads 1 (active). Then `O=C(Nc1cc(Cl)ccc1Oc1ccccc1)c1ccccc1F`, with 0.

Turning to `O=C1NC(=S)SC1=C1CCCCCC1`, the manual score is 1 (active). The result for `CCn1nc(C(=O)OCC(=O)N2CCc3ccccc32)c2ccccc2c1=O` reads -1 (active); that for `CCCN1C(=O)/C(=C/c2ccc(N3CCCC3)c(C)c2)NC1=S`, 3.

As to `Cn1c(=O)c2c(nc3sccn32)n(C)c1=O`, the manual score was 0.

Take `O=C(O)c1cnc(-c2ccccc2)nc1Sc1ccccc1Cl`: the manual score is 0. The result for `Cc1cccc2c(=O)cc(C)n(CC(=O)N3CCCCC3)c12` reads -0.5. The result for `CC1Oc2ccccc2C=C1/C=N/NC(=O)c1ccccc1` (stereo not drawn) reads 0. Then `Cc1c(C(=O)NCc2cccnc2)oc2ccc(S(=O)(=O)N3CCC4(CC3)OCCO4)cc12`, with 0; and `CCCCN(C)S(=O)(=O)c1ccc(C(=O)Nc2nnc(-c3cccs3)o2)cc1`, with 1 (active). With `Oc1c(N=Nc2ccccn2)ccc2ccccc12`, the manual score was 1 (active).

Consider `Cc1ccc2nc(-c3ccc(O)cc3)c(Nc3ccc4c(c3)OCCO4)n2c1`, for which the manual score was -1 (active). Then `Cc1cccc(OCCn2c(=S)[nH]c3ccccc32)c1`, with 0; and `c1ccc2c(Nc3nnc(-c4ccncc4)s3)cccc2c1`, with 0; and `Cc1cccc(N2C(=O)CS/C2=N\NC(=O)c2ccc(Cl)cc2)c1C`, with 1 (active). Regarding `COC(=O)c1onc(C(=O)c2ccccc2)c1C(=O)OC`, the manual score is -1 (active).

As to `COc1ccc(C(=O)NC(=S)NCCO)cc1Br`, the manual score was 1 (active). Turning to `N#CCCn1nc(-c2ccc(Cl)cc2)cc1Nc1ccccc1NC(=O)C(F)(F)F`, the manual score was 0. For the molecule `Cc1ccc(-c2[nH]n3c(=O)c4c(nc3c2C)CCCC4)cc1`, the manual score was 0. Then `CCCn1c(SCc2nc3sc(C)c(C)c3c(=O)[nH]2)nc2ccccc2c1=O`, with 1 (active). The result for `CCCN(CC1CC1)C(=S)Nc1ccc(Oc2ccccc2)cc1` reads 0.

The record behind these values is PubChem BioAssay AID623868 (Vanderbilt High Throughput Screening Facility, 2012).
